# Inconclusive results are not listed. A number with no mark means an inactive call. The source made the active and inactive calls. The call rests on the fitted dose curve; in most records, active means well fitted inhibition curve with a large enough effect; inconclusive means small, poorly fitted or top-dose-only effect; inactive means no such curve, though single readings can be large or run the other way.
# Molecular target: Aldehyde dehydrogenase 1A1 (Homo sapiens) (UniProt P00352)
# Assay: qHTS for Inhibitors of the Aldehyde Dehydrogenase Family (ALDH1A1) Confirmatory screens (AID 2061316); further: nearly all actives have a fitted effect of over 65% in size
# Details: ALDH inhibition qHTS; series mostly up to 47.3 µM; activity change, negative = inhibition: at the top concentration
# On the % scale 0 is the no-effect control and ±100 the full control effect; potency means the concentration at half of the fitted maximal effect.
SMILES,outcome,Potency,"activity change, negative = inhibition [%]"
O=C1CCc2cc(S(=O)(=O)Nc3cc(F)cc(Cl)c3)c(F)cc2N1,inactive,–,–
COc1ccc(C(=O)N(Cc2ccco2)Cc2cccs2)c(O)c1,–,12.7 µM (active),–
Cc1c(Cl)cccc1NS(=O)(=O)c1cc2c(cc1F)NC(=O)CC2,–,–,-4.44
CN(C)c1cccc(-c2csc(N3CCC(C(N)=O)CC3)n2)c1,–,11.3 µM (active),–
CC(C)(C)Nc1nc(C#N)nc(Nc2ccccc2)n1,–,–,-19.1
S=C(Nc1ccccn1)c1ccccn1,–,5.65 µM (active),–
Cc1nnc(CN(C)c2ncnc3ccc(-c4ccc5c(c4)OCO5)cc23)o1,–,14.2 µM (active),–
O=S1(=O)CCN(Cc2cc(NCC3CCOCC3)c3[nH]c(-c4ccccc4)cc3c2)CC1,–,–,-6.58
Cc1cc(C)nc(NC(=S)N2CCN(c3cncc4ccccc34)CC2)c1,–,5.65 µM (active),–
Cc1c(-c2ccccc2)no[n+]1[O-],–,–,-22.8
Cc1c(C(=O)OCC2CCCO2)[nH]c2c1C(=O)CCC2 (stereo not drawn),–,3.18 µM (active),–
CC(=O)c1ccc(N2CCN(S(=O)(=O)c3ccc4c(c3)n(C)c(=O)n4C)CC2)cc1,–,–,-0.0343
O=C(/C=C/c1cccnc1)Nc1cccc([S+](=O)([O-])Nc2ccccc2F)c1,–,–,2.43
N#Cc1c(-c2ccc(Cl)c([N+](=O)[O-])c2)no[n+]1[O-],–,7.98 µM (active),–
[O-][n+]1onc(-c2ccccc2)c1/C=N/O,–,–,-19
CCOC(=O)c1ccc(O)c2ncc(N3CCC(C(=N)N)CC3)cc12,–,–,-22.6
Cc1noc(C)c1-c1ccc2ncnc(NCc3ccc(F)cc3)c2c1,–,20.1 µM (active),–
O=C1c2ccccc2NC(c2ccc(-c3ccc(-c4ccccc4)cc3)o2)N1O (stereo not drawn),–,4 µM (active),–
O=C(O)CN1C(=O)N/C(=C\c2cccn2-c2ccc(P(=O)(O)O)cc2)C1=O,–,7.98 µM (active),–
O=c1[nH]c(CN2CCOCC2)nc2sc3c(c12)CCC3,–,–,-11
c1cn2cc(-c3ccc4cn[nH]c4c3)nc(Nc3ccc(N4CCOCC4)cc3)c2n1,inactive,–,–
N#CNC(=O)c1ccc(-n2cccc2/C=C2\NC(=O)N(CC(=O)Nc3cccc(F)c3)C2=O)cc1,–,–,-8
COc1ccc(-c2csc(NC(=O)c3ccncc3NS(=O)(=O)c3ccc(C)cc3)n2)cc1,–,22.5 µM (active),–
